Measured values taken from PubChem BioAssay (Tox21).
Records with an inconclusive call do not appear. Active and inactive are the calls of the source. Unless noted, calls come from the whole dose curve; as a rule, active = well fitted curve in the direction sought with a large enough effect in the repeat runs; inconclusive = weak or mixed curves; inactive = no such curve, though single readings can be large; an effect the other way counts as inactive or inconclusive.

Experiments:
[1] = qHTS assay to identify small molecule antagonists of the estrogen related receptor signaling pathway with the pleiotropic PPARgamma coactivator (PGC) from Tox21 10K library - cell viability counter screen (AID 1224840; active = well fitted cell-killing curve with a large enough effect in the repeat runs, not every such curve was filed as active; note: nearly all actives have a fitted effect of over 40% in size)
How it was run: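 Following seeding of 2,000 PGC/ERR cells/well and 6 hours' incubation, test compounds were delivered in DMSO. The plates then sat 17.5 hours at 37 C before a fluorogenic live-cell protease reagent (CellTiter-Fluor) was read after 30 min.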

[2] = biological target: Thyrotropin receptor (Homo sapiens) (UniProt P16473); assay: qHTS assay to identify small molecule agonists of the thyroid stimulating hormone receptor (TSHR) signaling pathway (AID 1224843; calls by dose curve; note: nearly all actives have a fitted effect of over 45% in size)
Sequence of Thyrotropin receptor (Homo sapiens) (P16473 whole entry, looked up): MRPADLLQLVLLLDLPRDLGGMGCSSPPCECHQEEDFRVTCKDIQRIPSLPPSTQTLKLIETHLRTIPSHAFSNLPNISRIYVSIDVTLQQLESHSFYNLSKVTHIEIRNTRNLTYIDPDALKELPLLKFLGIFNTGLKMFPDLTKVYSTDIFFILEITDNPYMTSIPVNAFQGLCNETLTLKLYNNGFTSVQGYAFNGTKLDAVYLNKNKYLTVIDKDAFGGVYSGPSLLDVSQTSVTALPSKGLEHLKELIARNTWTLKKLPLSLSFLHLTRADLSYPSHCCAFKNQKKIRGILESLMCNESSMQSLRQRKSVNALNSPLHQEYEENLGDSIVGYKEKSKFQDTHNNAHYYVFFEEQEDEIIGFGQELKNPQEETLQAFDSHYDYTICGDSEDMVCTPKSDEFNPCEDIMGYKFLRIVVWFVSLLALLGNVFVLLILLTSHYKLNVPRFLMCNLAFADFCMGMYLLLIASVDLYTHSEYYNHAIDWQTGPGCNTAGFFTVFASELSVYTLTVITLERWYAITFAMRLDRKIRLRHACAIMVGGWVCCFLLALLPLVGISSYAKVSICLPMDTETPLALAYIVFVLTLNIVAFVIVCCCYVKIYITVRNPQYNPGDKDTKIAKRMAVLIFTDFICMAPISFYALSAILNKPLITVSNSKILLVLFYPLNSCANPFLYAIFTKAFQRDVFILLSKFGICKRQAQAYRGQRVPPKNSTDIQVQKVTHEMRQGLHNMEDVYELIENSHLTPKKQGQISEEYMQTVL
How it was run: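 Steps: seed 800 TSHR-HEK293 cells per well; add test compound and hold 30 min at ambient temperature; dispense cAMP-d2 then anti-cAMP cryptate; incubate 1 h at ambient; measure fluorescence intensity.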

[3] = qHTS assay to identify small molecule agonists of the hypoxia (HIF-1) signaling pathway - cell viability counter screen (AID 1224844; calls by dose curve; note: nearly all actives have a fitted effect of over 50% in size)
How it was run: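 Cells (HRE-bla ME-180, 2,000 per well) sat 5 hrs at 37C, got compound for 17 hrs, were read for CCF4-AM FRET, and were finally lysed with CellTiter-Glo for a 30 min room-temperature luminescence read.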

[4] = qHTS assay to identify small molecule agonists of H2AX (AID 1224845; active = well fitted activation curve with a large enough effect in the signal ratio in the repeat runs, not every such curve was filed as active; the % refers to the signal ratio)
How it was run: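 Wild-type CHO-K1 cells, plated overnight, exposed 3hr at 37C to 15 concentrations (0.76% DMSO final). Lysed, then HTRF anti-pH2AX (S139) cryptate and anti-H2AX-d2 antibodies, 24 hr room temperature; 665/620 nm emission read.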

[5] = qHTS assay to identify small molecule agonists of the hypoxia (HIF-1) signaling pathway (AID 1224846; active = well fitted activation curve with a large enough effect in the signal ratio in the repeat runs, not every such curve was filed as active; the % refers to the signal ratio)
How it was run: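 A low-serum medium (0.5% dialyzed FBS) holding 2,000 HRE-bla ME-180 cells per well is preincubated for 5 hrs, dosed with compounds by pintool, and kept a further 17 hrs at 37C, 5% CO2 before CCF4-AM FRET detection of beta-lactamase.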

[6] = qHTS assay to identify small molecule agonists of H2AX - cell viability counter screen (AID 1224847; calls by dose curve; note: top concentration of the series differs between compounds; nearly all actives have a fitted effect of over 30% in size)
How it was run: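 Counter-screen for viability: CellTiter-Glo ATP luminescence read after 3 h compound treatment (15-point titration, 0.76% DMSO final) of CHO-K1 cells at 37C, with 30 min room-temperature reagent incubation.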

[7] = qHTS RealTime-Glo MT Cell Viability Assay in HEK293 cells - 32 hour (AID 1224868); note: top concentration of the series differs between compounds; nearly all actives have a fitted effect of over 50% in size
How it was run: (§1)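 Tox21 10K qHTS, HEK293, 600 cells/well, RealTime-Glo reagent co-dispensed with cells; 5 h preincubation, compound by pintool, 37 C, luminescence at 0–40 h.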

[8] = A CellTox Green Cytotoxicity Assay to monitor cytotoxicity in HEK293 cells - 0 hour (AID 1224869); note: nearly all actives have a fitted effect of over 50% in size
How it was run: (§2)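 Fluorescence intensity, read at 0, 8, 16, 24, 32 and 40 h of compound treatment, reflected dye binding to DNA of dead HEK293 cells; compounds (23 nL, DMSO) were added 5 h after plating cells with reagent.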

[9] = qHTS RealTime-Glo MT Cell Viability Assay in HepG2 cells - 40 hour (AID 1224870); note: nearly all actives have a fitted effect of over 50% in size
How it was run: (§3)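 HepG2 cells (600/well) mixed with RealTime-Glo MT reagent, settled 5 h at 37 C/5% CO2 before compound addition. Nonlytic NanoLuc luminescence from viable-cell prosubstrate reduction read repeatedly during 40 h treatment at 37 C.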

[10] = qHTS RealTime-Glo MT Cell Viability Assay in HepG2 cells - 8 hour (AID 1224873); note: nearly all actives have a fitted effect of over 55% in size
How it was run: as §3

[11] = qHTS RealTime-Glo MT Cell Viability Assay in HEK293 cells - 40 hour (AID 1224874); details: RealTime-Glo luminescence; max response: active compounds read low; note: nearly all actives have a fitted effect of over 50% in size
How it was run: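 Viable HEK293 cells reduce a cell-permeant prosubstrate; the product diffuses out and is consumed by NanoLuc in the medium to give light. Compounds went in after a 5 h incubation and plates were read over the treatment course.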

[12] = A CellTox Green Cytotoxicity Assay to monitor cytotoxicity in HEK293 cells - 24 hour (AID 1224875); note: series mostly up to about 77 µM; nearly all actives have a fitted effect of over 45% in size
How it was run: as §2

[13] = A CellTox Green Cytotoxicity Assay to monitor cytotoxicity in HepG2 cells - 16 hour (AID 1224876); note: nearly all actives have a fitted effect of over 45% in size
How it was run: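 Using 1536-well format, dye-containing HepG2 suspension was seeded, allowed 5 h at 37 C/5% CO2, dosed by pintool with compounds, positive and negative controls, and imaged for fluorescence across 40 h.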

[14] = A CellTox Green Cytotoxicity Assay to monitor cytotoxicity in HEK293 cells - 40 hour (AID 1224871); note: nearly all actives have a fitted effect of over 45% in size
How it was run: as §2

[15] = qHTS RealTime-Glo MT Cell Viability Assay in HEK293 cells - 16 hour (AID 1224872)
How it was run: as §1

[16] = qHTS RealTime-Glo MT Cell Viability Assay in HepG2 cells - 24 hour (AID 1224867); note: nearly all actives have a fitted effect of over 50% in size
How it was run: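 Cells + NanoLuc/prosubstrate dispensed (600 cells/well) → 5 h at 37 C/5% CO2 → compounds in DMSO transferred → 40 h incubation at 37 C, luminescence read at 0, 8, 16, 24, 32, 40 h.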
% is set by controls: 0 for no effect and ±100 for the full control effect.

Cc1c(Cl)cccc1Cl
inactive: outcome [1] | outcome [2] | outcome [3] | outcome [4] | outcome [5] | outcome [6] | Potency [7] | Potency [8] | outcome [9] | outcome [10] | max response [11] -1.25% | Potency [12] | Potency [13]

OC1OCCOC1O (stereo not drawn)
inactive: outcome [1] | outcome [2] | outcome [3] | outcome [4] | outcome [5] | outcome [6] | Potency [7] | Potency [8] | outcome [9] | Potency [14] | Potency [15] | outcome [10] | max response [11] 9.9% | Potency [13]

O=C=NCC1CCCC(CN=C=O)C1 (stereo not drawn)
inactive: outcome [1] | outcome [2] | outcome [3] | outcome [4] | outcome [5] | outcome [16] | Potency [7] | Potency [8] | outcome [9] | Potency [14] | Potency [15] | outcome [10] | max response [11] 1.36% | Potency [12] | Potency [13]

COc1cc(OC)nc(O[C@H](C(=O)O)C(OC)(c2ccccc2)c2ccccc2)n1
inactive: outcome [1] | outcome [2] | outcome [3] | outcome [4] | outcome [5] | outcome [16] | Potency [7] | Potency [8] | outcome [9] | Potency [15] | outcome [10] | max response [11] 4.04% | Potency [12] | Potency [13]

C=CC(=O)CCCCC
inactive: outcome [1] | outcome [2] | outcome [3] | outcome [5] | outcome [6] | outcome [16] | Potency [7] | Potency [8] | outcome [9] | Potency [14] | Potency [15] | outcome [10] | max response [11] -1.98% | Potency [12] | Potency [13]

COc1ccc(CCO)cc1
inactive: outcome [1] | outcome [2] | outcome [3] | outcome [4] | outcome [5] | Potency [7] | Potency [8] | outcome [9] | Potency [14] | Potency [15] | outcome [10] | max response [11] 21.3% | Potency [12] | Potency [13]

CCOCCOCC
inactive: outcome [1] | outcome [2] | outcome [3] | outcome [4] | outcome [5] | outcome [6] | Potency [7] | Potency [8] | outcome [9] | Potency [14] | Potency [15] | outcome [10] | max response [11] 2.51% | Potency [12] | Potency [13]

COC(=O)CCCCC(CCSS/C(CCO)=C(\C)N(C=O)Cc1cnc(C)nc1N)SC(C)=O (stereo not drawn)
inactive: outcome [1] | outcome [2] | outcome [3] | outcome [4] | outcome [5] | outcome [6] | Potency [7] | Potency [8] | outcome [9] | Potency [14] | Potency [15] | outcome [10] | max response [11] 3.28% | Potency [12] | Potency [13]

CC(=O)C(C)O (stereo not drawn)
inactive: outcome [1] | outcome [2] | outcome [3] | outcome [4] | outcome [5] | outcome [6] | Potency [7] | Potency [8] | outcome [9] | Potency [14] | Potency [15] | outcome [10] | max response [11] 16% | Potency [13]

CCO[Si](CC)(OCC)OCC
inactive: outcome [1] | outcome [2] | outcome [3] | outcome [4] | outcome [5] | outcome [16] | Potency [7] | Potency [8] | outcome [9] | Potency [14] | Potency [15] | outcome [10] | max response [11] -9.96% | Potency [12] | Potency [13]

CCC(C)OC(C)CC (stereo not drawn)
inactive: outcome [1] | outcome [2] | outcome [3] | outcome [4] | outcome [5] | outcome [16] | Potency [7] | Potency [8] | outcome [9] | Potency [15] | outcome [10] | max response [11] -6.97% | Potency [12] | Potency [13]

CCC[C@@H]1C[C@@H](C(=O)N[C@@H]([C@H]2O[C@H](SC)[C@H](O)[C@@H](O)[C@H]2O)[C@@H](C)O)N(C)C1
inactive: outcome [1] | outcome [2] | outcome [3] | outcome [4] | outcome [6] | Potency [7] | Potency [8] | outcome [9] | Potency [14] | Potency [15] | outcome [10] | max response [11] 0.684% | Potency [12] | Potency [13]

Cc1cccc(Cl)c1
inactive: outcome [1] | outcome [2] | outcome [3] | outcome [4] | outcome [5] | outcome [6] | Potency [7] | Potency [8] | Potency [15] | outcome [10] | max response [11] 0.996% | Potency [12] | Potency [13]

OCCN1CCOCC1
inactive: outcome [1] | outcome [2] | outcome [3] | outcome [4] | outcome [5] | outcome [6] | Potency [7] | Potency [8] | outcome [9] | Potency [14] | Potency [15] | outcome [10] | max response [11] 2.9% | Potency [12] | Potency [13]

C[Si]1(C)O[Si](C)(C)O[Si](C)(C)O[Si](C)(C)O[Si](C)(C)O1
inactive: outcome [1] | outcome [2] | outcome [3] | outcome [4] | outcome [5] | outcome [6] | Potency [7] | Potency [8] | Potency [15] | outcome [10] | max response [11] 5.69% | Potency [12] | Potency [13]

CC(C)[C@H]1CC[C@H](C)C[C@@H]1O
inactive: outcome [1] | outcome [2] | outcome [3] | outcome [4] | outcome [5] | outcome [6] | Potency [7] | Potency [8] | outcome [9] | Potency [14] | Potency [15] | outcome [10] | max response [11] 2.31% | Potency [12] | Potency [13]
